# In PubChem BioAssay (NCI):
# Several values for one entry are separate records, joined by “and”; a condition that tells them apart may be missing. Identical values can stand only once. About 83,000 compounds went through this panel and 20% of them were active in at least one assay; those are over-represented in the sample as a whole.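 Growth was measured after 48 h exposure to one concentration of compound in 96-well plates. Values under 10 count as active.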 Activity calls are given as the source filed them.
# Tested on: MDA-MB-468 breast
# Test: NCI-60 one-dose screen, 48 h (100 = growth as untreated, 0 = no growth, -100 = all killed)
# Conditions: 10 µM unless noted
row,Compound,growth
1,Cn1ccnc1C(=O)/C=C/c1ccc(CC(=O)Nc2cc(C(F)(F)F)cc(C(F)(F)F)c2)cc1,78% (inactive)
2,COCCOC(=O)COc1ccc(OC)cc1,95.6% (inactive)
3,COc1cc(/C=C2\C(=O)Nc3cc(Cl)ccc32)ccc1OCc1ccc(F)cc1,93% (inactive)
4,C=C1CC[C@@H]2[C@](C)(COC(C)=O)[C@H](OC(C)=O)CC[C@@]2(C)[C@@H]1CC(Nc1ccc(S(=O)(=O)Nc2ccc(Cl)nn2)cc1)C1=CCOC1=O (some centres undefined),-32.3% (active)
5,C=NNc1ccccc1,91.2% (inactive)
6,OCC1OC(O)C(O)C(O)C1O (centres undefined),121% (inactive)
7,CN(C)Cc1ccc(O)c(C(=O)O)c1,106% (inactive)
8,CCN1C(=O)N(CC)C2C1NN=c1s/c(=C\c3ccccc3)c(=O)n12 (centres undefined),22.5% (inactive)
9,O=c1[nH]c(=S)c2c(n1CCCO)CCC2,106% (inactive)
10,CC(C)(C)c1ccc(C2CC(=O)C3=C(C2)Nc2ccccc2N(C(=O)c2ccccc2Cl)C3c2ccc(F)cc2)cc1 (centres undefined),-20.1% (active)
11,N=C(N)c1ccc(OCCCCCCCCCCOc2ccc(C(=N)N)cc2)cc1,-75.6% (active)
12,O=C1Nc2ccccc2/C1=N/N1C(=O)CN(CCCl)C1=O,107% (inactive)
13,CC1=NN(c2cccc(Cl)c2)C(=O)/C1=C\c1cn(-c2nc(N3CCOCC3)nc(N3CCOCC3)n2)c2ccccc12,95.9% (inactive)
14,Cc1cc(NCc2cc(Nc3ccnc4cc(Cl)ccc34)ccc2F)nc(N2CCN(C)CC2)n1,-45.9% (active)
15,COc1ccc(N=Nc2nccs2)c(O)c1,18.6% (inactive)
16,C=CCSc1nnc(-c2ccc(C(C)(C)C)cc2)n1-c1cccc(C(F)(F)F)c1,21.5% (inactive)
17,O=S(=O)(NC1c2ccccc2C[C@H]1O)c1ccc(Cl)cc1Cl (some centres undefined),85.7% (inactive)
18,O=c1c2c(=NCCN3CCCC3)cc3c(=O)n(CCCN4CCOCC4)c(=O)c4c(-c5ccc(CN6CCCC6)cc5)cc(c(O)n1CCCN1CCOCC1)c2c4-3,-58.1% (active)
19,Oc1c(Cl)cc(Cl)c2ccc(CN3CCCCC3)nc12,29.3% (inactive)
20,CC(=O)c1cc2c(N)c(C(=O)Nc3cccc(Cl)c3)sc2nc1C,45.3% (inactive)

row,Compound,growth
1,NC(=O)CC1(O)C=C(Br)C(=O)C(Br)=C1,-9.32% (active)
2,CCNCCNc1cc(C2CCCC2)c(C#N)c2nc3ccccc3n12,-25.5% (active)
3,CN(C)CCN1CCN(c2ncccc2C2Nc3ccccc3-n3cccc32)CC1 (centres undefined),109% (inactive)
4,CCC(CC)NCC(C)(C)O,104% (inactive)
5,C=C1C(=O)O[C@H]2[C@H]1CC/C(COC(=O)c1cc(OC)c(OC)c(OC)c1)=C\CC[C@@]1(C)O[C@@H]21,-33.2% (active)
6,O=C(NC1CCCCC1)c1ccc(Nc2ncnc3c2cnn3-c2ccccc2)cc1,76.1% (inactive)
7,COc1ccc(-c2c(N)n[nH]c2-c2cc(OC)c(OC)c(OC)c2)cc1,-0.0987% (active)
8,O=C(/C=C/c1ccc(F)cc1)c1ccc(Nc2nc(NCCO)nc(Nc3ccc(Cl)cc3)n2)cc1,57.8% (inactive)
9,CCOC(=O)c1c(C)oc2ncnc(Nc3ccc(C(=O)NCCc4ccccc4)cc3)c12,90.7% (inactive)
10,COc1cc(/C=C/C(=O)c2ccc(NC(=O)CN3CCN(c4cc5c(cc4F)c(=O)c(C(=O)O)cn5C4CC4)CC3)cc2)cc(OC)c1OC,-1.82% (active)
11,O=C(NCCCNS(=O)(=O)c1ccc(Cl)cc1)Nc1ccc(-n2cc(-c3ccncc3)c(-c3ccc(Cl)c(O)c3)n2)cc1,47.6% (inactive)
12,COc1ccc(C2CC(c3ccccc3)=NN2C(=O)c2cc(OC)c(OC)c(OC)c2)cc1O (centres undefined),41.3% (inactive)
13,COC(=O)/C=C/C(=O)c1cc(C)cc(C)c1O,110% (inactive)
14,COCCNC(C(=O)c1ccccc1)c1ccccc1 (centres undefined),90.8% (inactive)
15,CC(C)NS(=O)(=O)c1cccc(-c2ccc3c(=O)n(CCCN)c4c(c3c2)C(=O)c2ccccc2-4)c1,111% (inactive)
16,COc1cc2c(cc1-c1c(C)noc1C)ncc1nc(C3CCC(F)(F)CC3)n(C3CCC(OC(F)F)CC3)c12 (centres undefined),43.4% (inactive)
17,COc1ccc(C(=O)c2cc3c(N)c(C(=O)Nc4ccc(Br)cc4)sc3nc2C)cc1,72.8% (inactive)
18,O=C(O)/C=C/C=C/c1ccccc1,93.6% (inactive) and 112% (inactive)
19,CC(C)(C)OC(=O)NCCc1ccc(N)cc1,94.3% (inactive)
